Shown are actives, neighbours in structure and some others; about 9.5% of the full set was active somewhere.
NS1 function inh – blocks influenza NS1 protein function; Potency, µM (titrated, usually from 46.1 µM); 270,000 compounds, 0.4% hits; also: actives are rising curves; nearly all actives have a fitted effect of over 50% in size
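OD600 was taken as the measure of yeast growth restored by compound in an NS1-expressing S. cerevisiae strain. Cells had been washed out of glucose medium and diluted 1:100 into galactose -URA medium, pH 6.0.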
Pf growth 48h – inhibits P. falciparum growth in the first generation, 48 h; P. falciparum luciferase growth in erythrocytes, 48 h; Potency, µM (top dose mostly 28.7 µM), most hits filed as inhibitors; 310,000 compounds, 5.9% hits; active = well fitted inhibition curve with a large enough effect; inconclusive = small, poorly fitted or top-dose-only effect, or another doubt; inactive = no such curve, though single readings can be large or run the other way
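Firefly luciferase activity from engineered P. falciparum reports growth; inhibitors lower the luminescent signal. Cultures contained 2% hematocrit erythrocytes at 0.1% final parasitemia.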
SARS PLpro yeast – inhibitors of SARS-CoV papain-like protease in yeast; S. cerevisiae expressing SARS-CoV PLpro, growth rescue; Potency, µM (top dose mostly 32.9 µM), most hits filed as activators; 330,000 compounds, 0.19% hits; also: nearly all actives have a fitted effect of over 55% in size
Pf growth 96h – P. falciparum growth inhibition at 96 hours. AID 504834. 320,000 compounds, 6.9% hits. Potency, µM (series often up to 28.7 µM), usual class: inhibitors. P. falciparum luciferase reporter growth, 96 h; active = well fitted inhibition curve with a large enough effect; inconclusive = small, poorly fitted or top-dose-only effect, or another doubt; inactive = no such curve, though single readings can be large or run the other way
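Two-generation exposure (96 h) targets delayed-death phenotype. Reporter parasites carrying integrated firefly luciferase, in red cells at 2% hematocrit and 0.05% parasitemia final, kept at 37 C, 5% CO2; luminescence loss indicates inhibition.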
RE007 growth inh – less growth of the S. pombe RE007 Vpr strain | S. pombe RE007 Vpr strain, BacTiter-Glo ATP luminescence, 24 h | Potency, µM (top dose mostly 92.2 µM), actives largely listed as inhibitors | AID 651644 | 360,000 compounds, 0.21% hits; active = well fitted falling curve with a large enough effect; inconclusive = small, poorly fitted or top-dose-only effect; inactive = no such curve, though single readings can be large or run the other way; also: nearly all actives have a fitted effect of over 50% in size
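Fission yeast strain RE007, carrying one chromosomally integrated HIV-1 vpr copy, was seeded at OD 0.01 in PMG+AL medium with 23 nL pinned compound. After 24 h at 30 °C and 99% humidity, viability was read by BacTiter-Glo luminescence.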
Large screens that a line does not name were inactive. Unless noted, calls follow the shape of the full dose curve.

CC1CCCN(CCOCCOc2ccc(Cl)cc2Br)C1 (stereo not drawn)	Pf growth 48h 11.7µM, Pf growth 96h 11.7µM
O=C(COc1ccccc1Cl)Nc1ccc2[nH]c(=O)[nH]c2c1	none (no result: NS1 function inh)
Nc1c(C(=O)OCC2CCCO2)c2nc3ccccc3nc2n1Cc1cccs1 (stereo not drawn)	NS1 function inh inconclusive, Pf growth 48h inconclusive, Pf growth 96h 3.7µM
Cc1ccc(C)c(N2CCN(C(=S)Nc3ccc4nc(N5CCN(C)CC5)cc(C)c4c3)CC2)c1	Pf growth 48h 10µM (no result: NS1 function inh)
COc1cc(/C=C2/NC(=O)N(CC(=O)Nc3ccc(C)cc3)C2=O)ccc1Oc1ccc([N+](=O)[O-])cn1	none
COc1ccc(CCNS(=O)(=O)c2cc3c4c(c2)CC(=O)N4CCC3)cc1	Pf growth 48h 9.3µM
Cc1oc(-c2cc(F)cc(F)c2)nc1CN1CCN(C(=O)c2ccco2)CC1	Pf growth 96h inconclusive
NS(=O)(=O)c1cccc(NC(=O)COC(=O)C2(c3cccc(F)c3)CCCC2)c1	none
CCCCN(CC)S(=O)(=O)c1ccc2c(c1)CCCN2C(C)=O	Pf growth 48h inconclusive, Pf growth 96h 13µM
CSCCC(NC(=O)c1ccccc1Br)C(=O)NCC(c1ccco1)N1CCCCC1 (stereo not drawn)	Pf growth 48h inconclusive, Pf growth 96h 9.3µM (no result: NS1 function inh)
COc1ccccc1C(=O)Nc1ccc(S(=O)(=O)N2CCCCC2c2cccnc2)cc1 (stereo not drawn)	Pf growth 48h inconclusive, Pf growth 96h 3.29µM
Cc1ccc(N(CC(=O)N2CCCCCC2)S(C)(=O)=O)cc1Cl	Pf growth 96h 7.4µM
COc1ccc(C2=NN(C(C#N)c3ccc(OC)cc3)C(c3ccccc3)C2)cc1 (stereo not drawn)	RE007 growth inh inconclusive
O=C(Nc1ccc(Cl)cc1Cl)C1CCC(=O)N1Cc1ccccc1Cl (stereo not drawn)	Pf growth 48h inconclusive, Pf growth 96h 8.3µM
Cc1cc(OCCCN2CCCC2)ccc1Cl	Pf growth 96h inconclusive
CCc1ccc(NC(=O)C(=O)NCCOc2ccccc2Cl)cc1	Pf growth 96h inconclusive (no result: NS1 function inh)
O=C(COc1coc(CN2CCc3ccccc3C2)cc1=O)Nc1ccc(F)cc1	Pf growth 96h inconclusive (no result: NS1 function inh)
COc1ccc(CC(=O)N2CCC(c3ccccc3)C2)cc1 (stereo not drawn)	none
CCOc1ccc(S(=O)(=O)c2ccc(C)cc2)c2c1no[n+]2[O-]	none (no result: NS1 function inh, Pf growth 48h, SARS PLpro yeast, Pf growth 96h)
CC(=O)N1N=C(c2c(-c3ccccc3)c3cc(C)ccc3[nH]c2=O)CC1c1ccco1 (stereo not drawn)	Pf growth 48h 15µM, Pf growth 96h 5.2µM
CC(O)CNc1nc2c(c(=O)n(C)c(=O)n2C)n1Cc1cccc(Br)c1 (stereo not drawn)	none
CCc1cccc(N(C)C(N)=Nc2cccc3ccccc23)c1	Pf growth 48h 13µM, Pf growth 96h 9.5µM
COc1ccc(C)cc1N(CC(=O)Nc1ccc(S(=O)(=O)N2CCCC2)cc1)S(C)(=O)=O	none
CCc1ccc(CNC(=O)Cc2ccc(NC(=O)C3=C(C)OCCS3)cc2)cc1	Pf growth 96h 12µM
Cc1cc(N/N=C/c2c(O)ccc3ccccc23)nc(-c2ccccc2O)n1	Pf growth 48h 6.6µM, SARS PLpro yeast inconclusive, Pf growth 96h inconclusive
CCN1CCN(c2ccc(S(=O)(=O)N3CCOCC3)cc2NC(=O)C(C)Oc2ccc(Cl)cc2)CC1 (stereo not drawn)	Pf growth 48h 12µM, Pf growth 96h inconclusive (no result: NS1 function inh)
COc1ccc(NS(=O)(=O)c2ccc3c(c2)CCN3C(=O)CCC(=O)O)cc1OC	none
CC1(C(=O)Nc2ccccc2F)CCN1C(=O)Cc1ccc(-c2ccccc2)cc1 (stereo not drawn)	none (no result: NS1 function inh, Pf growth 48h, SARS PLpro yeast, Pf growth 96h)
c1ccc(C[n+]2csc3ccccc32)cc1	none
Cc1cc(C)c(S(=O)(=O)N2CCCCC2CCNC(=O)C(=O)NC2CC2)c(C)c1 (stereo not drawn)	Pf growth 48h 9.28µM, Pf growth 96h inconclusive (no result: NS1 function inh)
COc1ccccc1-c1cc(C(=O)N/N=C/c2sccc2C)c2ccccc2n1	NS1 function inh inconclusive, Pf growth 48h 1.85µM, Pf growth 96h 1.85µM
Fc1ccc(CSc2nc3ccccc3[nH]2)c2ccccc12	Pf growth 96h inconclusive, RE007 growth inh 13µM (no result: Pf growth 48h)
O=C(NCCCN1CCCC1)c1cc2c(Cl)nc3ccccc3c2s1	Pf growth 48h inconclusive, Pf growth 96h 5.9µM (no result: NS1 function inh)
O=C(C1CN(C(=O)c2cc3ccccc3o2)c2ccccc2O1)N1CCCCC1 (stereo not drawn)	none (no result: NS1 function inh, Pf growth 48h, SARS PLpro yeast, Pf growth 96h)
COc1ccc(S(=O)(=O)Nc2ccc3c(c2)OCCO3)cc1OC	none
COc1ccc(CN2CC(C(=O)N3CC(C)CC(C)C3)CC2=O)cc1 (stereo not drawn)	Pf growth 96h 3.7µM
OCc1cnc[nH]1	Pf growth 48h inconclusive, Pf growth 96h 9.3µM
O=[As](O)(O)c1ccc(NCc2ccccc2)cc1	none (no result: Pf growth 48h, SARS PLpro yeast, Pf growth 96h, RE007 growth inh)
Cc1cc(C(=O)NNC(=O)/C=C/c2ccc(F)cc2)c(C)o1	none
COc1ccccc1NC(=O)CNc1ccc(F)c(Cl)c1	Pf growth 48h inconclusive, Pf growth 96h 14.7µM
CC(C)CCCN1C(N(C)C)=NC[C@@H]1Cc1ccccc1	Pf growth 48h inconclusive, Pf growth 96h inconclusive (no result: NS1 function inh)
CC1=CC(C)(C)N2C(=O)C3(C(C#N)=C(N)OC4=C3C(=O)CC(C)(C)C4)c3cc(C)cc1c32 (stereo not drawn)	Pf growth 96h 13.1µM (no result: Pf growth 48h)
CCC(C)NC(=O)c1ccccc1NC(=O)/C(=C/c1ccc(OC)cc1)c1ccccc1 (stereo not drawn)	Pf growth 48h inconclusive, Pf growth 96h 11.7µM
CCOc1ccccc1C(=O)Nc1ccccc1O	Pf growth 48h inconclusive, RE007 growth inh inconclusive (no result: Pf growth 96h)
CC(C)CCCC(C)C1CC(=O)C2=C3CCC4CC(O)CCC4(C)C3CCC21C (stereo not drawn)	Pf growth 96h inconclusive (no result: NS1 function inh, SARS PLpro yeast, RE007 growth inh)
N#CCSCC(=O)Nc1ccc(Br)cc1	none (no result: Pf growth 96h)
CC(CC(=O)N1CCc2ccccc21)S(=O)(=O)c1ccc2c(c1)NC(=O)CO2 (stereo not drawn)	Pf growth 96h 10.4µM
CC[C@]12c3[nH]c4ccc(Cl)cc4c3CCN1C(=O)[C@@H](CC(=O)NCc1ccc(OC)c(OC)c1)C[C@@H]2C(=O)N1CCN(C(=O)c2ccco2)CC1	none (no result: NS1 function inh, Pf growth 48h, Pf growth 96h)
Cc1cccc(Nc2nc(NCc3ccco3)c3ccccc3n2)c1	Pf growth 48h 0.66µM, Pf growth 96h inconclusive

Screening data deposited in PubChem by National Center for Advancing Translational Sciences (NCATS).
